Bioassay records as filed in PubChem BioAssay.
Shown are actives, neighbours in structure and some others; about 2.3% of the full set was active somewhere.
IDE act – human IDE activators in live cells, primary screen, fluorescence polarization, HEK cells, FAbeta-B substrate. Insulin-degrading enzyme (Homo sapiens), P14735. 340,000 tested, 0.073% active. FAbeta-B cleavage; 0% vehicle, 100% cell-free pure enzyme wells. activation, % at 5.96 µM;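 active = activation above the mean of all tested compounds plus 3 SD, set per screening campaign, cut at about 17% in these data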
Rin1-Abl PPI inh – inhibitors of Rin1-Abl protein binding, primary screen, biochemical, TR-FRET; Tyrosine-protein kinase ABL1 (Homo sapiens) + Ras and Rab interactor 1 (Homo sapiens), …; inhibition, % at 7.35 µM; 360,000 tested, 0.4% active; in the data active = inhibition above about 5%, passing the limit was not always enough
Calb FLC – C. albicans growth inhibition with fluconazole, primary screen, CaCi-2 strain, Alamar Blue fluorescence. C. albicans CaCi-2 (fluconazole-resistant clinical isolate) + fluconazole, 48 h. growth inhibition, % (test concentration not listed). 300,000 tested, 0.57% active. AID 1979, 2009;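 active = growth inhibition above about 58% in most replicates, limit read from the data, passing the limit was not always enough; inconclusive = exactly half the replicates above a set limit; inactive = most replicates below a set limit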;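 note: all wells also contain fluconazole at 8 µg/ml as a sub-toxic cotreatment; 0% = median of DMSO wells and 100% = median of geldanamycin control wells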
IDE cell inh – human IDE inhibitors in live cells, primary screen, fluorescence polarization, HEK cells, FAbetaB substrate | FAbetaB cleavage | inhibition, % at 5.59 µM | 320,000 tested, 0.41% active | AID 434962, 2010;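 active = percent inhibition above the average of all tested compounds plus 3 SD, set per screening campaign, cut at about 16% in these data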;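 note: IDE supplied by intact live HEK cells; FP after avidin binding of uncleaved biotin substrate so inhibition keeps polarization high; 0% = DMSO wells and 100% = 60 µM reference IDE inhibitor Ii1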
TPT1 inh – Candida albicans TPT1 enzyme inhibitors, primary screen, biochemical, fluorescence polarization; tRNA 2'-phosphotransferase TPT1 (Candida albicans SC5314); recombinant caTPT1, FP RNA substrate dephosphorylation; inhibition, % at 5 µM; 300,000 tested, 0.81% active;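 active = inhibition above the mean of all tested compounds plus 3 SD, set per screening campaign, cut at about 24% in these data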;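 note: plate controls were DMSO alone for no effect and ferristatin control at 100 nM for full effect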
Rpn11 block – Rpn11 (PSMD14) deubiquitinase inhibitors, primary screen, biochemical, fluorescence polarization, uHTS | 26S proteasome non-ATPase regulatory subunit 14 (Homo sapiens), O00487 | human 26S proteasome, Ub4-pepOG fluorescence polarization; 20S core pre-blocked with epoxomicin | inhibition, % at 20 µM | 360,000 tested, 0.59% active | AID 588493, 2011;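 active = inhibition at 20 µM, scaled to each plate's controls, above about 33%, limit read from the data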
Target sequence (O00487 whole entry, looked up): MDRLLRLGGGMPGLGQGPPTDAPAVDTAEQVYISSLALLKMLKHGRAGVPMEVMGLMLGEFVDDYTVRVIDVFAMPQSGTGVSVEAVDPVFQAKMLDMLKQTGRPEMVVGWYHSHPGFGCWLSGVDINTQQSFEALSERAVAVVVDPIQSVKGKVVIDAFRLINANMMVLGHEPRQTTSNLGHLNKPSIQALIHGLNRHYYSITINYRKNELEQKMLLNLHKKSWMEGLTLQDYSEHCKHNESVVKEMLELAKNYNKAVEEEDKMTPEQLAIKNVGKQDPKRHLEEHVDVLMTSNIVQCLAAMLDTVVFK
* marks the source's active call; other numbers are inactive results; u = inconclusive; x = no result shown.

SMILES | IDE act | Rin1-Abl PPI inh | Calb FLC | IDE cell inh | TPT1 inh | Rpn11 block
CC(=O)Nc1sc2c(c1C#N)CCCC2 | 5 | 1 | -7 | 5 | 4 | 6
Cn1c(=O)c(C(=O)NCCc2ccccc2)c(O)c2ccccc21 | -3 | -4 | 89* | -1 | 1 | -1
Cc1ccc(S(=O)(=O)Nc2ccccc2N2CCCCC2)cc1 | 5 | -1 | x | -3 | x | -6
CCOC(=O)c1sc2nc3c(SCC(=O)O)cc(C(=O)c4cc(F)ccc4O)cn3c(=O)c2c1C | 6 | 0 | 5 | 4 | 10 | 58*
Cc1ccnc(NC(c2cccnc2)c2ccc3cccnc3c2O)c1 (configuration not stated) | 1 | 4 | 90* | -1 | -4 | 28
NS(=O)(=O)c1ccc(CCNC(=O)C(=O)c2cn(CC(=O)N3CCCC3)c3ccccc23)cc1 | -2 | -2 | 1 | 0 | -3 | 4
CC1=C(CC[C@@H](C)CO)OC2CC3C4CCC5CC(O)CCC5(C)C4CC(=O)C3(C)C12 (some centres not stated) | 0 | 1 | 87* | 7 | -3 | 6
O=C(Nc1c(Cl)cccc1Cl)Oc1cccc2cccnc12 | x | 2 | x | x | x | 51*
Cc1ccc(Nc2cc(C)nn2-c2nc(C)cc(=O)[nH]2)cc1 | 2 | 1 | 80* | 4 | -7 | 14
CC(Sc1ccccc1)C(=O)NNC(=O)c1ccncc1 (configuration not stated) | 3 | 2 | -1 | -1 | -1 | -2
N#Cc1ccsc1NC(=O)COc1ccc(-c2nnco2)cc1 | 3 | 1 | -8 | 2 | 16 | 13
Cc1ccc(C2NC(=O)CCC2[N+](=O)[O-])cc1 (configuration not stated) | x | 9 | -7 | 3 | -2 | -1
O=C(O)CCC(=O)N1N=C(c2ccccc2)CC1c1ccc2c(c1)OCO2 (configuration not stated) | 7 | -1 | 0 | x | x | -3
O=C(Cn1cnc2c(nnn2-c2cccc(F)c2)c1=O)Nc1ccc2c(c1)OCCO2 | 1 | 1 | -8 | 2 | -1 | 3
O=[N+]([O-])c1ccc(Cl)c2cccnc12 | 1 | 1 | u | 4 | 2 | 0
O=C(CN1C(=O)c2ccccc2C1=O)Oc1ccc(F)cc1 | x | x | -2 | 4 | -2 | x
Cc1nn(-c2ccccc2)c(N)c1N=Nc1ccc(Cl)cc1 | -4 | 2 | 98* | -1 | 2 | 4
COc1ccc(-c2n(CC(=O)OC3CC(C)CCC3C(C)C)c3ccccc3[n+]2C)cc1 (configuration not stated) | 4 | -3 | 95* | x | x | -13
CN(C(=O)COC(=O)C12CC3CC(CC(Cl)(C3)C1)C2)c1ccccc1 | -1 | -2 | x | 5 | x | -1
CC(C)CC1=C/C(=C/c2ccc(-c3ccccc3)o2)C(=O)O1 | 1 | 1 | 18 | 7 | 8 | 53*
COCCN(CC(=O)Nc1cccc(C)c1C)C(=O)Cc1sc(C)nc1-c1ccc(F)cc1 | 3 | 6 | x | -1 | x | 8
CCOc1cc(/C=C2\C(=O)NN(c3ccccc3)C2=O)cc([N+](=O)[O-])c1O | 1 | 1 | 95* | -4 | 3 | -1
Cc1ccc2oc(-c3ccc(C)c(NC(=S)NC(=O)c4cccs4)c3)nc2c1 | 0 | 7 | 4 | 0 | -1 | 26
O=C1c2ccccc2NC(c2cnc3ccccc3n2)N1O (configuration not stated) | 2 | 2 | 104* | 2 | 4 | -1
COc1cc(/C=C2\C(=O)NN(c3ccccc3)C2=O)cc([N+](=O)[O-])c1O | 4 | -2 | 109* | 5 | 3 | 1
CC(C)(C)OC(=O)N1CCC(C(=O)Nc2ccc(C(=O)NC3CC3)cc2)CC1 | 3 | 0 | x | x | x | 1
COc1ccc(OC)c(/C(C)=N/Nc2ccc(C(=O)O)cc2)c1 | 2 | -4 | 6 | 1 | -2 | 0
O=C(CCCN1C(=O)/C(=C/c2ccccc2)SC1=S)Nc1ccc(C(=O)O)c(O)c1 | 4 | 1 | -3 | 7 | -3 | 10
CNC(=O)Nc1cc(C(F)(F)F)cc(C(F)(F)F)c1 | 7 | 1 | 86* | 10 | -1 | 5
